# Measured values reported in the supplement of paper PMC4022240.
# ± gives the standard deviation.
# T1: HaloTag-ATRX ADD domain (163-292)
# T1 chain: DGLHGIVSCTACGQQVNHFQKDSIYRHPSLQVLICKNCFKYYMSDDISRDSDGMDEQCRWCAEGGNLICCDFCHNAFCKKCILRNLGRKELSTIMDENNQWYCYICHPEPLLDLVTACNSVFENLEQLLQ
# Key:
# Assay in all cases: peptide microarray binding signal (635 nm), min-max normalized on array (fraction of array maximum); higher = stronger binding
# Settings in all cases: peptide region: H3 112-124
# [1] = biological target: T1, HaloTag-ATRX ADD domain (163-292)
# Outline: (§1)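 For each library, binding signal was taken as the triplicate-spot mean intensity and then min-max scaled. Spots of histone 13-mer peptide–cellulose conjugates on nitrocellulose, printed in triplicate with a Cy3 tracer, were probed for 1 h at 4°C with either biotin-labelled HaloTag reader fusions (10 nM to 1 μM) and streptavidin-Alexa Fluor 647 or rabbit histone antibodies (1:10,000 to 1:2,000) and anti-rabbit Alexa 647. Readout at 635 nm came from an Axon GenePix 4000B.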
# [2] = biological target: HaloTag-ING2 PHD (mouse Ing2 200-280)
# Outline: as §1
# [3] = biological target: anti-H3K4me3 antibody ab8580
# Outline: as §1
# [4] = biological target: anti-H3K9me3 antibody ab8898
# Outline: as §1
# [5] = peptide modifications: H3K115me1 H3R116me2s, binder concentration: 1:2,000 dilution
# [6] = peptide modifications: H3K115me1 H3R116me2s, binder concentration: 1:10,000 dilution
# [7] = peptide modifications: H3K115me3 H3K122me2, binder concentration: 1:2,000 dilution
# [8] = peptide modifications: H3K115me3 H3K122me2, binder concentration: 1:10,000 dilution
# [9] = peptide modifications: H3K115me3 H3R116cit, binder concentration: 1:2,000 dilution
# [10] = peptide modifications: H3K115me3 H3R116cit, binder concentration: 1:10,000 dilution
# [11] = peptide modifications: H3K115me3 H3R116me1, binder concentration: 1:2,000 dilution
# [12] = peptide modifications: H3K115me3 H3R116me1, binder concentration: 1:10,000 dilution
# [13] = peptide modifications: H3K115me3, binder concentration: 1:2,000 dilution
# [14] = peptide modifications: H3K115me3, binder concentration: 1:10,000 dilution
# [15] = peptide modifications: H3K115me2 H3R116cit, binder concentration: 1:2,000 dilution
# [16] = peptide modifications: H3K115me2 H3R116cit, binder concentration: 1:10,000 dilution
# [17] = peptide modifications: H3K115me2 H3K122ac, binder concentration: 1:2,000 dilution
# [18] = peptide modifications: H3K115me2 H3K122ac, binder concentration: 1:10,000 dilution
# [19] = peptide modifications: H3K115me2 H3K122me1, binder concentration: 1:2,000 dilution
# [20] = peptide modifications: H3K115me2 H3K122me1, binder concentration: 1:10,000 dilution
# [21] = peptide modifications: H3K115me3 H3K122me3, binder concentration: 1:2,000 dilution
# [22] = peptide modifications: H3K115me3 H3K122me3, binder concentration: 1:10,000 dilution
# [23] = peptide modifications: H3K115me2 H3R116me2a, binder concentration: 1:2,000 dilution
# [24] = peptide modifications: H3K115me2 H3R116me2a, binder concentration: 1:10,000 dilution
binder,measurement,setting,value
IHAKRVTIMPKDI [H3 112-124 I H A Kme Rme2s V T I M P K D I],peptide microarray binding signal,"[1]; peptide modifications: H3K115me1 H3R116me2s, binder concentration: 50 nM",0.00257 ± 2.3e-05
same,peptide microarray binding signal,"[1]; peptide modifications: H3K115me1 H3R116me2s, binder concentration: 500 nM",0.00552 ± 0.00018
same,peptide microarray binding signal,"[2]; peptide modifications: H3K115me1 H3R116me2s, binder concentration: 10 nM",0.004 ± 0.00015
same,peptide microarray binding signal,"[2]; peptide modifications: H3K115me1 H3R116me2s, binder concentration: 100 nM",0.00716 ± 0.00083
same,peptide microarray binding signal,[3]; [5],0.000906 ± 2.8e-05
same,peptide microarray binding signal,[3]; [6],0.00137 ± 1.3e-05
same,peptide microarray binding signal,[4]; [5],0.00156 ± 0.00014
same,peptide microarray binding signal,[4]; [6],0.00127 ± 1.3e-05
IHAKRVTIMPKDI [H3 112-124 I H A Kme3 R V T I M P Kme2 D I],peptide microarray binding signal,"[1]; peptide modifications: H3K115me3 H3K122me2, binder concentration: 50 nM",0.00464 ± 6.3e-05
same,peptide microarray binding signal,"[1]; peptide modifications: H3K115me3 H3K122me2, binder concentration: 500 nM",0.009477 ± 4.6e-05
same,peptide microarray binding signal,"[2]; peptide modifications: H3K115me3 H3K122me2, binder concentration: 10 nM",0.0436 ± 0.0022
same,peptide microarray binding signal,"[2]; peptide modifications: H3K115me3 H3K122me2, binder concentration: 100 nM",0.0676 ± 0.0025
same,peptide microarray binding signal,[3]; [7],0.0196 ± 0.00059
same,peptide microarray binding signal,[3]; [8],0.0182 ± 0.0013
same,peptide microarray binding signal,[4]; [7],0.0246 ± 0.0043
same,peptide microarray binding signal,[4]; [8],0.00894 ± 0.00038
IHAKRVTIMPKDI [H3 112-124 I H A Kme3 Rcit V T I M P K D I],peptide microarray binding signal,"[1]; peptide modifications: H3K115me3 H3R116cit, binder concentration: 50 nM",0.00821 ± 0.00022
same,peptide microarray binding signal,"[1]; peptide modifications: H3K115me3 H3R116cit, binder concentration: 500 nM",0.0148 ± 0.00063
same,peptide microarray binding signal,"[2]; peptide modifications: H3K115me3 H3R116cit, binder concentration: 10 nM",0.0661 ± 0.012
same,peptide microarray binding signal,"[2]; peptide modifications: H3K115me3 H3R116cit, binder concentration: 100 nM",0.0923 ± 0.011
same,peptide microarray binding signal,[3]; [9],0.0677 ± 0.0083
same,peptide microarray binding signal,[3]; [10],0.058 ± 0.0049
same,peptide microarray binding signal,[4]; [9],0.0746 ± 0.0023
same,peptide microarray binding signal,[4]; [10],0.0265 ± 0.00085
IHAKRVTIMPKDI [H3 112-124 I H A Kme3 Rme V T I M P K D I],peptide microarray binding signal,"[1]; peptide modifications: H3K115me3 H3R116me1, binder concentration: 50 nM",0.0052 ± 0.00018
same,peptide microarray binding signal,"[1]; peptide modifications: H3K115me3 H3R116me1, binder concentration: 500 nM",0.00929 ± 0.00049
same,peptide microarray binding signal,"[2]; peptide modifications: H3K115me3 H3R116me1, binder concentration: 10 nM",0.0491 ± 0.0085
same,peptide microarray binding signal,"[2]; peptide modifications: H3K115me3 H3R116me1, binder concentration: 100 nM",0.07016 ± 0.00021
same,peptide microarray binding signal,[3]; [11],0.0275 ± 0.0037
same,peptide microarray binding signal,[3]; [12],0.0305 ± 0.0067
same,peptide microarray binding signal,[4]; [11],0.0215 ± 0.0033
same,peptide microarray binding signal,[4]; [12],0.0113 ± 0.0013
IHAKRVTIMPKDI [H3 112-124 I H A Kme3 R V T I M P K D I],peptide microarray binding signal,"[1]; peptide modifications: H3K115me3, binder concentration: 50 nM",0.00549 ± 0.00022
same,peptide microarray binding signal,"[1]; peptide modifications: H3K115me3, binder concentration: 500 nM",0.0171 ± 0.00049
same,peptide microarray binding signal,"[2]; peptide modifications: H3K115me3, binder concentration: 10 nM",0.026 ± 0.0073
same,peptide microarray binding signal,"[2]; peptide modifications: H3K115me3, binder concentration: 100 nM",0.00872 ± 0.00066
same,peptide microarray binding signal,[3]; [13],0.0334 ± 0.0055
same,peptide microarray binding signal,[3]; [14],0.0596 ± 0.027
same,peptide microarray binding signal,[4]; [13],0.0319 ± 0.041
same,peptide microarray binding signal,[4]; [14],0.0536 ± 0.0037
IHAKRVTIMPKDI [H3 112-124 I H A Kme2 Rcit V T I M P K D I],peptide microarray binding signal,"[1]; peptide modifications: H3K115me2 H3R116cit, binder concentration: 50 nM",0.00386 ± 8.5e-05
same,peptide microarray binding signal,"[1]; peptide modifications: H3K115me2 H3R116cit, binder concentration: 500 nM",0.008 ± 0.00037
same,peptide microarray binding signal,"[2]; peptide modifications: H3K115me2 H3R116cit, binder concentration: 10 nM",0.0196 ± 0.00092
same,peptide microarray binding signal,"[2]; peptide modifications: H3K115me2 H3R116cit, binder concentration: 100 nM",0.0271 ± 0.0013
same,peptide microarray binding signal,[3]; [15],0.00257 ± 8.7e-05
same,peptide microarray binding signal,[3]; [16],0.00211 ± 6.7e-05
same,peptide microarray binding signal,[4]; [15],0.00118 ± 5.6e-05
same,peptide microarray binding signal,[4]; [16],0.00133 ± 4e-05
IHAKRVTIMPKDI [H3 112-124 I H A Kme2 R V T I M P Kac D I],peptide microarray binding signal,"[1]; peptide modifications: H3K115me2 H3K122ac, binder concentration: 50 nM",0.00357 ± 5.2e-05
same,peptide microarray binding signal,"[1]; peptide modifications: H3K115me2 H3K122ac, binder concentration: 500 nM",0.006 ± 0.00044
same,peptide microarray binding signal,"[2]; peptide modifications: H3K115me2 H3K122ac, binder concentration: 10 nM",0.0178 ± 0.0029
same,peptide microarray binding signal,"[2]; peptide modifications: H3K115me2 H3K122ac, binder concentration: 100 nM",0.0235 ± 0.0049
same,peptide microarray binding signal,[3]; [17],0.00145 ± 0.00019
same,peptide microarray binding signal,[3]; [18],0.00188 ± 0.00012
same,peptide microarray binding signal,[4]; [17],0.00186 ± 0.00037
same,peptide microarray binding signal,[4]; [18],0.00277 ± 0.00067
IHAKRVTIMPKDI [H3 112-124 I H A Kme2 R V T I M P Kme D I],peptide microarray binding signal,"[1]; peptide modifications: H3K115me2 H3K122me1, binder concentration: 50 nM",0.00398 ± 8.3e-05
same,peptide microarray binding signal,"[1]; peptide modifications: H3K115me2 H3K122me1, binder concentration: 500 nM",0.00852 ± 0.00012
same,peptide microarray binding signal,"[2]; peptide modifications: H3K115me2 H3K122me1, binder concentration: 10 nM",0.0224 ± 0.00092
same,peptide microarray binding signal,"[2]; peptide modifications: H3K115me2 H3K122me1, binder concentration: 100 nM",0.0286 ± 0.0023
same,peptide microarray binding signal,[3]; [19],0.0024 ± 0.00012
same,peptide microarray binding signal,[3]; [20],0.002853 ± 2.4e-05
same,peptide microarray binding signal,[4]; [19],0.0016 ± 2.9e-05
same,peptide microarray binding signal,[4]; [20],0.001441 ± 1.4e-05
IHAKRVTIMPKDI [H3 112-124 I H A Kme3 R V T I M P Kme3 D I],peptide microarray binding signal,"[1]; peptide modifications: H3K115me3 H3K122me3, binder concentration: 50 nM",0.00652 ± 0.00013
same,peptide microarray binding signal,"[1]; peptide modifications: H3K115me3 H3K122me3, binder concentration: 500 nM",0.014 ± 0.00024
same,peptide microarray binding signal,"[2]; peptide modifications: H3K115me3 H3K122me3, binder concentration: 10 nM",0.08 ± 0.013
same,peptide microarray binding signal,"[2]; peptide modifications: H3K115me3 H3K122me3, binder concentration: 100 nM",0.133 ± 0.011
same,peptide microarray binding signal,[3]; [21],0.0798 ± 0.017
same,peptide microarray binding signal,[3]; [22],0.0823 ± 0.0064
same,peptide microarray binding signal,[4]; [21],0.0648 ± 0.013
same,peptide microarray binding signal,[4]; [22],0.0227 ± 0.0026
IHAKRVTIMPKDI [H3 112-124 I H A Kme2 Rme2a V T I M P K D I],peptide microarray binding signal,"[1]; peptide modifications: H3K115me2 H3R116me2a, binder concentration: 50 nM",0.00392 ± 0.00012
same,peptide microarray binding signal,"[1]; peptide modifications: H3K115me2 H3R116me2a, binder concentration: 500 nM",0.0121 ± 0.00062
same,peptide microarray binding signal,"[2]; peptide modifications: H3K115me2 H3R116me2a, binder concentration: 10 nM",0.013 ± 0.0011
same,peptide microarray binding signal,"[2]; peptide modifications: H3K115me2 H3R116me2a, binder concentration: 100 nM",0.015 ± 0.0041
same,peptide microarray binding signal,[3]; [23],0.00655 ± 0.00081
same,peptide microarray binding signal,[3]; [24],0.00291 ± 6.6e-05
same,peptide microarray binding signal,[4]; [23],0.00612 ± 0.00057
same,peptide microarray binding signal,[4]; [24],0.00346 ± 0.00033
